Hits are enriched below; roughly 4.1% of the tested compounds scored in any of these assays.
DAX1 inh-1 = inhibitors of DAX1 repression of SF-1 activated StAR promoter; HEK293T StAR-luciferase reporter, SF-1/DAX-1 repression relief; inhibition, % at 6.8 µM; 370,000 tested, 1.1% active;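 active means inhibition above the mean over all tested compounds plus 3 SD, cut at about 3.6% in these data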;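 further: 0% = DAX-1 cells with DMSO and 100% = cells lacking DAX-1 with DMSO; higher inhibition means more luminescence from relief of DAX-1 repression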
hgDAF-12 ag = agonists of H. glycines DAF-12 nuclear receptor | 370,000 tested, 1.8% active | HEK293 GAL4-hgDAF12 UAS-luciferase reporter, agonist luminescence; normalized to butyrate control | activation, % at 6.8 µM | AID 687014;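 active means activation above a cutoff set at the mean of all screened compounds plus 3 SD, cut at about 10% in these data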;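 further: 0% = DMSO wells and 100% = sodium butyrate wells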
ssDAF-12 act = activators of S. stercoralis DAF-12 nuclear receptor; activation, % at 6.8 µM; AID 652126; HEK293 ssDAF-12/GRIP1 lit1-tk-luc reporter, luminescence; % of 3 µM dafachronic acid response; 370,000 tested, 1% active;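 active means activation above the mean over all tested compounds plus 3 SD, cut at about 0.9% in these data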;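 further: 0% = DMSO-only wells and 100% = 3 µM delta7-dafachronic acid wells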
DAX1 inh-2 = inhibitors of human orphan nuclear receptor DAX1 (NR0B1). HEK293 Gal4-DAX1 luciferase reporter, luminescence. inhibition, % at 6.75 µM. 340,000 tested, 0.99% active;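 active means inhibition above the mean over all tested compounds plus 3 SD, cut at about 4.2% in these data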;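 further: 0% = DAX1-transfected cells with DMSO and 100% = empty-vector control cells with DMSO; inhibition shows as a rise in luminescence from relieved DAX1 repression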
Target sequence (P51843 207-470 limits assumed): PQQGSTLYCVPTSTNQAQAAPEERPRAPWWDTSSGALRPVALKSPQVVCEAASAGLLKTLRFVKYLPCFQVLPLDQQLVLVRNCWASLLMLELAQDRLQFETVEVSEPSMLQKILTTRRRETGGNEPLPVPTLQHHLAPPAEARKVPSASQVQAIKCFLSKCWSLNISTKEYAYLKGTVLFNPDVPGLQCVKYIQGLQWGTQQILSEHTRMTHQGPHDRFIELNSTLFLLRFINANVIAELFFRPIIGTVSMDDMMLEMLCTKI
hcDAF12 agonist = H. contortus DAF-12 activation, primary screen. AID 652067. activation, % at 6.8 µM. 370,000 tested, 1.4% active. HEK293 hcDAF-12 lit1-tk-luc reporter, luminescence; 0% DMSO, 100% Δ7-dafachronic acid;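 active means activation above the mean of all tested compounds plus 3 SD, cut at about 5.5% in these data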;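 further: 100% = response to 3 µM Δ7-dafachronic acid high control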
The depositor's hits bear a star; x = not tested or not shown.

SMILES	DAX1 inh-1	hgDAF-12 ag	ssDAF-12 act	DAX1 inh-2	hcDAF12 agonist
Cc1ccc(C(=O)Nc2cnc3ccccn3c2=O)cc1	4.0*	8.5	-0.6	1.2	2.2
O=C(c1cnn2c(C(F)F)cc(-c3ccccc3)nc12)N1CCSCC1	-0.2	3.9	-1.3	4.6*	-0.5
COc1ccc2nc3cc(Cl)ccc3c(Nc3cc(C(C)C)c(O)cc3C)c2c1	-0.5	0.2	-1.1	-1.2	-2.4
CC1=C(C(=O)Nc2ccccn2)C(c2ccccc2Cl)NC(=S)N1 (stereo unspecified)	2.0	11.3*	-0.8	1.1	1.6
CCOC(=O)C1=CCC(c2ccc([N+](=O)[O-])cc2)N(S(=O)(=O)c2ccc(C)cc2)C1 (stereo unspecified)	-2.3	5.1	-1.5	x	-2.1
O=C(COc1ccc(F)cc1Br)N1CCc2ccccc21	3.0	10.7*	0.1	1.9	1.2
N/C(=N\OC(=O)Cc1ccccc1)c1ccccn1	0.9	11.8*	-0.6	0.1	0.4
CC(=O)NS(=O)(=O)c1ccc(NS(=O)(=O)c2ccc3ccccc3c2)cc1	-0.1	-0.5	-1.3	4.7*	0.3
COc1ccccc1C(=O)NNC(=O)CCC(=O)NCc1ccccc1	0.2	1.6	-0.4	0.5	5.7*
Cc1ccccc1-c1cccc2c3c([nH]c12)[C@@H]1C[C@H]2[C@@H](CN1CC3)[C@H](C)ON2C	0.3	-3.7	-1.2	x	-1.3
COC(=O)C[C@@H]1CC[C@H]2[C@H](COc3ccc(NC(=O)Nc4ccc(Cl)cc4)cc3C(=O)N2C)O1	-1.5	-0.7	-1.0	x	-2.8
CCCCNC(=O)C[C@H]1C[C@@]2(C(=O)OC)C(=C[C@H](C3CCCC3)O[C@@H]2C)N(Cc2ccco2)C1=O	-0.6	-1.4	-1.9	x	-2.9
Cc1cccc(-c2noc(-c3ccno3)n2)c1	0.4	1.3	-1.3	4.9*	1.4
O=C(CSc1ccc2nnc(CCNC(=O)c3ccccc3)n2n1)NCc1ccco1	3.9*	-0.9	-0.5	0.1	-0.9
O=C(Cn1nnc2ccccc21)c1cccc([N+](=O)[O-])c1	0.0	-2.0	-1.8	0.3	-1.4
CCc1sc(C(=O)Nc2ccc3c(c2)OCCO3)cc1Br	7.1*	10.9*	0.1	1.4	1.8
Cc1ccc(/C=C/c2nnc(-c3ccc(C)cc3)o2)cc1	0.6	2.4	-1.0	0.2	1.4
NC(=O)c1cc2ccncc2c2ccccc12	-0.5	11.3*	-2.0	-0.1	-3.0
Cc1ccc2c(c1)C(CS(=O)(=O)NCc1ccccc1)NC2 (stereo unspecified)	-0.8	-1.9	-1.3	x	-1.5
S=C(Nc1ccc(-c2nc3ccccc3[nH]2)cc1)Nc1cccnc1	2.0	10.6*	-0.5	0.9	2.0
CCOc1ccc(Nc2nc(N)c3ccccc3n2)cc1	2.0	8.5	1.4*	-5.2	4.0
Cc1ccc(C(=O)N2CCC(C(=O)NC3CCCC3)CC2)cc1	0.2	-0.7	-0.3	4.3*	0.1
Cn1c(=O)c2c(-c3ccccc3)n(-c3ccccc3N)cc2n(C)c1=O	2.4	12.5*	-0.1	2.0	3.5
COC(=O)[C@H]1C[C@@]2(n3ccc4ccccc43)c3ccccc3N(S(=O)(=O)c3ccccc3)[C@H]2N1	-0.7	0.8	0.1	x	3.0
CC(C)c1ccc(/C=N/Nc2ccc(C(=O)O)cc2)cc1	-0.8	-9.1	-1.8	-6.1	-1.5
SMILES	DAX1 inh-1	hgDAF-12 ag	ssDAF-12 act	DAX1 inh-2	hcDAF12 agonist
O=C(NN1C(=O)c2ccccc2C1=O)c1ccncc1	0.2	-2.3	-1.8	0.8	-1.1
COCCNc1nc2ccccc2n2cnnc12	0.0	-0.8	-1.2	4.3*	-0.7
N/C(=N\OC(=O)c1ccc2c(c1)OCO2)c1cccc(Br)c1	0.7	5.5	-0.3	-0.5	1.6
Cc1ccccc1C(=O)Nc1cc(S(=O)(=O)N2CCCCC2)ccc1N1CCN(C)CC1	-0.1	-2.4	-0.3	5.0*	1.3
COc1ccccc1C(=O)OCC(=O)N1CCC(Cc2ccccc2)CC1	0.9	2.6	-1.0	0.6	1.8
CCOc1ccc(CN(C)CC(=O)Nc2cc(OC)c([N+](=O)[O-])cc2C)cc1	-0.8	-7.9	1.2*	-0.4	4.1
CCOC(=O)[C@@]12CN(C(=O)OC(C)(C)C)CC=C1N(Cc1ccc(OC)cc1)C(=O)[C@H]2CC(=O)NCc1cccc(C(F)(F)F)c1	0.1	-4.0	-1.3	x	-1.2
CC1C/C(=C/c2cccs2)C(=O)/C(=C/c2cccs2)C1 (stereo unspecified)	0.4	0.7	0.0	-0.5	-0.6
CC(C)(C)NC(=O)NC(=O)COC(=O)CNS(=O)(=O)c1ccc(Br)cc1Cl	0.2	4.7	-0.5	5.8*	0.3
Nc1ccc(Nc2nc(-c3cccs3)cs2)cc1	0.2	4.2	-1.3	0.9	1.6
COc1ccc(NC(=O)C(NC(=O)Cc2cccs2)c2ccccc2)cc1 (stereo unspecified)	0.2	-1.2	-1.1	-2.3	0.1
COc1ccc(C(=O)N2CCC[C@@H]2C(=O)N2CCC[C@@H]2C(=O)NCc2ccccc2)cc1F	-0.5	-0.5	-0.2	x	1.1
O=C(CSc1ccccn1)Nc1ccc2c(c1)OCO2	-0.7	8.2	-1.5	x	2.6
CC[C@@H](CCCc1ccc(OC)cc1)CCC(=O)N(c1ccccc1)c1ccccc1	0.2	-0.9	-1.6	x	-0.5
CCCc1nc2nc(C)c(NS(=O)(=O)c3ccc(CC(C)C)cc3)c(=O)n2[nH]1	0.0	1.7	-1.2	4.3*	0.4
Clc1ccc(-c2nc(-c3ccncc3)no2)c(Cl)c1	0.2	7.9	-0.9	4.9*	0.7
CCCC(=O)OC12CCCN(C1)/C(=C/c1ccccc1)C2 (stereo unspecified)	1.7	4.1	-1.3	x	-0.4
O=C(CCCCC(=O)Nc1ccccc1Cl)Nc1ccccc1Cl	-0.3	2.5	-0.8	-0.2	0.1
Cc1cc2nc3c(c(C(F)(F)F)n2n1)CCCC3	0.1	0.3	-1.1	6.3*	-1.3
COCC(=O)Nc1ccc(OC)c(Cl)c1	0.3	-1.6	-1.3	0.7	-0.9
CCCCCCCCN1C(=O)[C@@H](CC(=O)N2CCN(C(=O)OCC)CC2)C[C@@]2(C(=O)OC)C1=C[C@H](C(C)(C)C)O[C@@H]2C	0.9	1.4	-0.7	x	1.2
COc1ccc(C(=O)c2[nH]c(N)c(C(=O)c3c[nH]c4ccccc34)c2-c2ccc(F)c(OC)c2)cc1	0.3	-1.0	-0.3	x	2.3
CN(C)S(=O)(=O)c1cccc(-c2nn(-c3ccccc3)cc2/C=C(\C#N)c2nc3ccccc3[nH]2)c1	0.5	6.1	-1.0	-0.7	-0.6
CCOc1ccccc1C(=O)Nc1ccccc1-c1ccccc1	0.1	-1.1	-1.2	0.5	5.7*
COc1ccc(OC)c(NC(=O)CSc2nncc(=O)n2N)c1	1.3	-1.0	0.9*	0.5	-0.9
N/C(=N\OC(=O)CSc1ccccc1)c1ccncc1	3.6	7.8	-0.2	1.6	5.7*
O=S1(=O)CC2c3ccccc3CCN2CN1CCc1ccccc1 (stereo unspecified)	0.1	0.2	-0.7	x	-1.1
CCC(CO)NCc1ccccc1OC(C)C (stereo unspecified)	-0.5	-1.2	-1.4	5.0*	-0.4

Bioassay records: PubChem BioAssay, The Scripps Research Institute Molecular Screening Center
